Data on 55 compounds can be found in PubChem BioAssay AID1259397 (Fisher Drug Discovery Resource Center, 2018).

Several values for one entry are separate records, joined by “and”; a condition that tells them apart may be missing. Equal entries are not always repeated. About 230 (0.18%) of roughly 130,000 compounds were called active.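 The calls were made as follows: active = inhibition of cGAS enzyme activity at or above 60%; inactive = the rest.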 The sample as a whole holds a higher share of actives than the screen did. More than one record can exist for a structure, and the calls need not agree.

As usually defined, the inhibition is the change of the read-out against control, counted positive when it falls.

For this test, the target named is Cyclic GMP-AMP synthase (Mus musculus) (UniProt Q8C6L5). The test can be described thus: inhibitors of Mus musculus cyclic GMP-AMP synthase, initial high-throughput assay, cell-free, RapidFire MS (AID 1259397).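 Also: enzyme stimulated by 45 bp dsDNA with ATP and GTP substrates; cGAMP share of summed cGAMP plus half ATP and half GTP signals.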 The note with it: recombinant mouse cGAS, cGAMP by RapidFire MS; at 12.5 µM; stronger effect = higher value.
Chain of Cyclic GMP-AMP synthase (Mus musculus) (Q8C6L5 whole entry, looked up): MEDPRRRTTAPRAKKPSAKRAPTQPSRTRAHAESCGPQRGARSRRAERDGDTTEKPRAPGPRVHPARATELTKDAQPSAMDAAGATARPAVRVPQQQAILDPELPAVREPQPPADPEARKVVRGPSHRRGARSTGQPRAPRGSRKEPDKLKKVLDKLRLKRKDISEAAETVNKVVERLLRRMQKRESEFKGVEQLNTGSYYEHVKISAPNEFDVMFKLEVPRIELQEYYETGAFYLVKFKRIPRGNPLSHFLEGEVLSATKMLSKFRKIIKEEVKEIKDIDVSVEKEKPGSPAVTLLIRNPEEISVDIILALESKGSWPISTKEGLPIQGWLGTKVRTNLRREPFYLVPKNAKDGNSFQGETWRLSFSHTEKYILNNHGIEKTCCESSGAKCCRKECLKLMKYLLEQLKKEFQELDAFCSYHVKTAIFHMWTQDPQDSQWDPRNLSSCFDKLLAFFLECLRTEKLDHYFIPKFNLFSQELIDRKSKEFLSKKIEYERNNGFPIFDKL
Consider `CCOc1ccc(CNC(=O)Cc2sc(=S)[nH]c2C)cc1F`, for which the inhibition is -6.57% (inactive).

For the compound `CCCCOC1CC(N(C)Cc2ccc(S(=O)(=O)N(C)C)o2)C1(C)C` (stereo not given), the inhibition is -31.6% (inactive).

Take `Cc1ccc(C(=O)Nc2ccc(C(=O)NCC(N)=O)cc2)cc1Cl`: the inhibition was -5.23% (inactive).

Regarding `CSCc1ccc(C(=O)N2CCCC(C(=O)c3ccc4c(c3)OCO4)C2)o1` (stereo not given), the inhibition was -4.82% (inactive).

Regarding `N#Cc1ccc(NC(c2ccccc2)c2ccccn2)nc1` (stereo not given), the inhibition is 9.13% (inactive).

`O=C(O)CCCc1ccccc1`: the inhibition was 0.216% (inactive) and -7.46% (inactive) and -8.15% (inactive).

`CN1CCN2CCN(C(=O)c3cccc(N4CCNC4=O)c3)CC2C1=O` (stereo not given): the inhibition was -13.8% (inactive).

As for `CN1CCN(c2ccc(NC(=O)c3cccs3)c(C(F)(F)F)c2)CC1`, the inhibition is -17.2% (inactive).

As for `CCOCC(O)CN1CCN(C(=O)Cn2ccccc2=O)CC1` (stereo not given), the inhibition was -5.1% (inactive).

Consider `CCC1=NOC(C(=O)NCCn2c(C)cc(C)nc2=O)C1` (stereo not given), for which the inhibition is 0.535% (inactive).

Regarding `Cc1nc2c(c(NCc3csc(-c4cnccn4)n3)n1)CCN(C)CC2`, the inhibition was -14.9% (inactive).

For `O=C(NC[C@H]1C[C@H]2C=C[C@H]1C21CC1)C1CCN(Cc2ccco2)CC1`, the inhibition is -6.29% (inactive).

On to `CCCN(C(=O)c1ccc(-n2ccnc2)cc1)C1CCCC1`, for which the inhibition is -16.4% (inactive).

As for `CCn1nc(C(=O)NNC(=O)c2c(C)noc2C)c2ccccc2c1=O`, the inhibition was -0.0832% (inactive).

Consider `Cc1ccc(-c2cnc(C(O)c3cccc(C)c3C)[nH]2)cc1` (stereo not given), for which the inhibition is -3.19% (inactive).

Turning to `O=C1NC(=S)SC1=Cc1ccccc1F`, the inhibition was 62.6% (active).

On to `Fc1ccc(-c2[nH]ncc2CNCc2ccc(OC(F)(F)F)cc2)c(F)c1`, for which the inhibition was -8.38% (inactive).

In the case of `CC1(C(=O)NS(=O)(=O)c2cccc(OC(F)F)c2)CCN1C(=O)COc1ccc(Cl)cc1` (stereo not given), the inhibition was -4.55% (inactive).

For the compound `CN(C)c1ccc(N2CC(=O)C(c3nc(-c4cccc(Cl)c4)cs3)C2=N)cc1` (stereo not given), the inhibition is -4.69% (inactive).

`C=Cc1c(C)c2[n-]c1=Cc1[n-]c(c(CC)c1C)C=c1[n-]c3c(c1C)C(O)=C(C(=O)O)C=3c1[n-]c(c(C)c1CCC(=O)O)C=2.[Cu]`: the inhibition was 97.2% (active) and -3.92% (inactive).

In the case of `CCN(Cc1ccccc1)C(=O)COC(=O)c1cccc(O)c1`, the inhibition is 5.18% (inactive).

As to `NC(=O)c1cc(NC(=O)N2CCCCCC2c2ccco2)ccc1F` (stereo not given), the inhibition is -5.95% (inactive).

In the case of `C=CC[C@H]1CC(C)=C[C@H](CC=C)N1C(=O)c1cnc2cccc(C)n2c1=O`, the inhibition is -2.04% (inactive).

Regarding `C=CCSc1nc2ccccc2n1CCO`, the inhibition is -7.69% (inactive).

For `Cc1ccc(NC(=O)Cc2nc(-c3ccc4c(c3)CCO4)cs2)c(C)c1`, the inhibition was 4.73% (inactive).

For `CCC1CCC(N(CC(=O)NC(C)C(=O)N(C)C)C(C)c2ccc(F)cc2)CC1` (stereo not given), the inhibition was -8.3% (inactive).

In the case of `OCC1(Cc2ccccc2Cl)CCN(C2CCN(c3ccccc3)CC2)CC1`, the inhibition is -7.34% (inactive).

As to `O=C(CCOc1ccccc1)N1CC(c2ccncc2)C1`, the inhibition is -7.26% (inactive).

As to `CC(C(=O)N1CCCC1)N1CCOC(CN(C)C)C1` (stereo not given), the inhibition was -1.48% (inactive).

For the compound `Oc1c(Cl)cc(Cl)c(Cl)c1Cc1c(O)c(Cl)cc(Cl)c1Cl`, the inhibition is 92.7% (active) and 36.7% (inactive).

In the case of `O=C(Cn1ccc(=O)c2ccccc21)Nc1cc(Cl)ccc1C(=O)N1CCCC1`, the inhibition was -4.35% (inactive).

On to `Cc1ccc(NS(=O)(=O)c2ccccc2C(F)(F)F)cc1C`, for which the inhibition is -9.68% (inactive).

In the case of `CCN(CC)C(=O)N1CCCC(C(=O)Nc2ccc(S(=O)(=O)C(F)F)cc2)C1` (stereo not given), the inhibition was 6.42% (inactive).

Regarding `Cc1cc2nc(N(CCN3CCOCC3)C(=O)C3COc4ccccc4O3)sc2cc1C` (stereo not given), the inhibition is -7.12% (inactive).

With `CS(=O)(=O)c1ccc(CN2CCN3C(C(=O)N4CCOCC4)=COC3=NC2=O)cc1`, the inhibition was 62.5% (active).

For the compound `COc1cccc(N(CN2C(=O)c3ccccc3C2=O)C(C)=O)c1`, the inhibition is 22.9% (inactive).

As to `COc1cc(CNC(C)(C)CO)ccc1OCC(=O)Nc1ccc(C)cc1`, the inhibition was -4.89% (inactive).

Consider `COC(=O)c1ccc(-c2nc(CN3CCN(C(=O)c4cccc(OC)c4)CC3)c(C)o2)cc1`, for which the inhibition is -3.22% (inactive).

As to `CCCn1c(=O)c2c(nc3n2CCN3c2cc(C)ccc2C)n(C)c1=O`, the inhibition was -2.17% (inactive).

As to `Cc1cccc(Nc2ncccc2C(=O)NCc2ccccn2)c1C`, the inhibition was 1.13% (inactive).

`C=CCNC(=O)c1cccnc1-c1ccc(OC)c2ncccc12`: the inhibition is -6.67% (inactive).

With `COc1ccccc1OCCCOc1ccc(Cl)cc1Cl`, the inhibition is -12.4% (inactive).

In the case of `CC(C)CCN(CCC#N)Cc1ncc(Cl)n1C`, the inhibition was -8.32% (inactive).

Take `CC(=O)N(C)c1ccc(NC(=O)CNCCc2cccs2)cc1`: the inhibition is -11.1% (inactive).

In the case of `CCC(CC)S(=O)(=O)NC(=O)c1c(C)nn(CC)c1Cl`, the inhibition was -36.3% (inactive).

Regarding `N#Cc1ccc(C2=CSC3=NS(=O)(=O)CCN23)cc1`, the inhibition is -8.31% (inactive).

For the compound `CC(C)Nc1ncc(C(=O)N(Cc2ccco2)C(C)C(C)C)cn1` (stereo not given), the inhibition is -1.04% (inactive).

On to `O=C(O)CCCc1ccc(Br)s1`, for which the inhibition was 92.3% (active).

`CCn1ccc(C(=O)NCc2cccnc2Oc2ccc(C)nc2)n1`: the inhibition was 4.9% (inactive).

`O=C1COCc2ccc(-c3cccnc3)cc2N1CC1CC1`: the inhibition is -11.8% (inactive).

`CC(CCS(C)=O)NC(=O)Nc1ncc(-c2ccccc2)s1` (stereo not given): the inhibition is -2.71% (inactive).

Consider `CC(C)(C)SCCNC(=O)CN(c1ccc(Cl)cc1Cl)S(=O)(=O)c1ccccc1`, for which the inhibition was -1.39% (inactive).

For the compound `CC(C)C1CN(C(=O)CCn2cncn2)CCCN1Cc1ccc(F)cc1` (stereo not given), the inhibition is -18% (inactive).

On to `CC(Nc1ncnc2sc3c(c12)CCCC3)c1ccccc1` (stereo not given), for which the inhibition is -2.34% (inactive).

On to `Cc1ccc(NC(=O)CN2CCCN(c3ccc(C(F)(F)F)cn3)CC2)cc1`, for which the inhibition was -2.92% (inactive).
